Assay results taken from PubChem BioAssay (NCATS).
“And” between values parts separate entries of the source, which are not always exact repeats. Equal values may be shown once. Results filed as inconclusive are left out. Unmarked numbers belong to inactive results. The call rests on the fitted dose curve; in most records, active means well fitted inhibition curve with a large enough effect; inconclusive means small, poorly fitted or top-dose-only effect; inactive means flat fitted curve, though single readings scatter.
On the % scale 0 is the no-effect control and ±100 the full control effect.

The compounds below were run on KB-3-1 (assay: Cytotoxic Profiling of Annotated Libraries Using Quantitative High-Throughput Screening (AID 1296008; further: nearly all actives have a fitted effect of over 60% in size)). Conditions: Five cell lines viability, CellTiter-Glo ATP luminescence, 48-72 h; max response: active compounds read low.
In short: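 Compounds were pin-transferred onto cells and incubated 48 or 72 hr at 37 degree Celsius, 95% humidity. CellTiter-Glo was added, plates sat 10 min at room temperature, then ATP-coupled luminescence was imaged as the viability read-out.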
C[N+]1(C)[C@@H]2CC[C@H]1CC(OC(=O)c1c[nH]c3ccccc13)C2 (stereo not given in full) gave a max response of -6.15%. For CN1[C@H]2CC[C@@H]1[C@@H](C(=O)O)[C@@H](OC(=O)c1ccccc1)C2, the max response was 17.1% and -20.4%. O=CC=O showed a max response of -15.6%. CC(C)CCC(=O)O[C@H]1CC[C@H]2[C@@H]3CCC4=CC(=O)CC[C@]4(C)[C@H]3CC[C@]12C showed a max response of 19.3%. Work on CCCCCCCCCC(=O)O[C@H]1CC[C@H]2[C@@H]3CCC4=CC(=O)CC[C@]4(C)[C@H]3CC[C@]12C yielded a max response of 0.58%. CC(=O)OO was tested, and the max response was 2.94%. Work on ClCC1CO1 (stereo not given) yielded a max response of -11%. In the case of Clc1ccccc1Cl, the max response is reported as 4.39%. CCCC(C)C1(CC)C(=O)NC(=O)NC1=O (stereo not given) showed a max response of -12.9%. Work on CN(C)CCCCCCN(C)C (tested in a mixture with another compound) yielded a max response of 0.743%. Compound O=c1[nH]c(=O)n(Cl)c(=O)n1Cl has a max response of 7.09%. O=[N+]([O-])C(Br)(CO)CO was tested, and the max response was 1.16%. With COC(=O)[C@@H]1[C@H]2CC[C@@H](C[C@H]1OC(=O)c1ccccc1)N2C the max response was 0.336%. In the case of COc1ccc(OC)c([C@@H](O)[C@H](C)N)c1, the max response is reported as -0.699%. Work on CCC(=O)O[C@]1(c2ccccc2)CCN(C)C[C@H]1C yielded a max response of -2.12%. CC1(C)S[C@@H]2[C@H](N)C(=O)N2[C@H]1C(=O)O gave a max response of -11.7%. ClC1C(Cl)C(Cl)C(Cl)C(Cl)C1Cl (stereo not given) gave a max response of 2.37%. C[C@]12C=CC(=O)C=C1CC[C@@H]1[C@@H]2CC[C@]2(C)OC(=O)CC[C@@H]12 gave a max response of 5.64%. C[C@]12CC[C@H]3[C@@H](CCC4=C(Cl)C(=O)CC[C@@]43C)[C@@H]1CC[C@@H]2O showed a max response of 3.69%. With CCCCCc1cc(O)c2c(c1)OC(C)(C)[C@@H]1CCC(C)=C[C@@H]21 the max response was -12.3%. O=C1CCO1 showed a max response of -17.3%. Work on O=c1c2ccccc2[se]n1-c1ccccc1 yielded a max response of -5.46%. Compound O=c1ccc2cc(O[C@@H]3O[C@H](CO)[C@@H](O)[C@H](O)[C@H]3O)c(O)cc2o1 has a max response of -2.51%. For CN1CCCC(=C(c2cccs2)c2cccs2)C1, the max response was -14.6%. In the case of C[C@]12CC[C@H](OS(=O)(=O)O)CC1=CC[C@@H]1[C@@H]2CC[C@]2(C)C(=O)CC[C@@H]12, the max response is reported as 5.94%. For Clc1ccc(Cl)cc1, the max response was 0.597%. With CCC1(CC)C(=O)NC(=O)N(C)C1=O the max response was -2.91%. Compound O=C(OCCN1CCCCC1)C(O)(c1ccccc1)c1ccccc1 has a max response of 1.68%. Cn1sc(Cl)cc1=O gave a max response of -13.7%. With NCC[C@H](O)C(=O)N[C@@H]1C[C@H](N)[C@@H](O[C@H]2O[C@H](CN)[C@@H](O)[C@H](O)[C@H]2N)[C@H](O[C@@H]2O[C@H](CO)[C@@H](O)[C@H]2O)[C@H]1O the max response was 11%. C=CCN=C=S showed a max response of -2.35%. Work on Oc1cc(Cl)c(Cl)cc1Cl yielded a max response of 0.226%. Compound C[C@]12CC[C@H]3[C@@H](CCC4=C(O)C(=O)CC[C@@H]43)[C@@H]1CC[C@@H]2OC(=O)CCC1CCCC1 has a max response of -5.37%. In the case of C=CCC1(C(C)CCC)C(=O)N=C(S)NC1=O (stereo not given), the max response is reported as -6.22%. In the case of S=C=S, the max response is reported as -1.39%.
